Counter-ions that a name gives are not always drawn. ± gives the standard deviation of the averaged measurements.
What was measured:
[1] = test system: Saccharomyces cerevisiae BY4741 SeMeCo community; experiment: z-score of prototroph abundance vs DMSO median; higher = larger share of this subpopulation than in DMSO controls; details: 10 µM; 24 h; SM minimal medium; subpopulation (auxotrophy): Prototroph
Outline: (§1)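 Four plasmids, each restoring a single auxotrophy and encoding a distinct fluorescent protein, were carried by a Saccharomyces cerevisiae BY4741 community. After overnight growth to OD600 1.0 and dilution to 0.3, 70 µl per well was grown for 24 h in minimal SM medium on 384-well plates acoustically predosed with library drugs at 10 µM final. Following paraformaldehyde fixation, automated confocal microscopy was used, with single-auxotroph fluorescent strains defining thresholds and autofluorescence correction. Subpopulation abundance was then scored as a z-score against the vehicle-well median.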

[2] = test system: Saccharomyces cerevisiae BY4741 SeMeCo community; experiment: z-score of subpopulation abundance vs DMSO median, subpopulation auxotrophic for M; higher = larger share of this subpopulation than in DMSO controls; details: 10 µM; 24 h; SM minimal medium; subpopulation (auxotrophy): M
Outline: as §1

[3] = test system: Saccharomyces cerevisiae BY4741 SeMeCo community; experiment: z-score of subpopulation abundance vs DMSO median, subpopulation auxotrophic for U; higher = larger share of this subpopulation than in DMSO controls; details: 10 µM; 24 h; SM minimal medium; subpopulation (auxotrophy): U
Outline: as §1

[4] = test system: Saccharomyces cerevisiae BY4741 SeMeCo community; experiment: z-score of subpopulation abundance vs DMSO median, subpopulation auxotrophic for H; higher = larger share of this subpopulation than in DMSO controls; details: 10 µM; 24 h; SM minimal medium; subpopulation (auxotrophy): H
Outline: as §1

[5] = test system: Saccharomyces cerevisiae BY4741 SeMeCo community; experiment: z-score of subpopulation abundance vs DMSO median, subpopulation auxotrophic for LU; higher = larger share of this subpopulation than in DMSO controls; details: 10 µM; 24 h; SM minimal medium; subpopulation (auxotrophy): LU
Outline: as §1

[6] = test system: Saccharomyces cerevisiae BY4741 SeMeCo community; experiment: z-score of subpopulation abundance vs DMSO median, subpopulation auxotrophic for LM; higher = larger share of this subpopulation than in DMSO controls; details: 10 µM; 24 h; SM minimal medium; subpopulation (auxotrophy): LM
Outline: as §1

[7] = test system: Saccharomyces cerevisiae BY4741 SeMeCo community; experiment: z-score of subpopulation abundance vs DMSO median, subpopulation auxotrophic for HM; higher = larger share of this subpopulation than in DMSO controls; details: 10 µM; 24 h; SM minimal medium; subpopulation (auxotrophy): HM
Outline: as §1

[8] = test system: Saccharomyces cerevisiae BY4741 SeMeCo community; experiment: z-score of subpopulation abundance vs DMSO median, subpopulation auxotrophic for HU; higher = larger share of this subpopulation than in DMSO controls; details: 10 µM; 24 h; SM minimal medium; subpopulation (auxotrophy): HU
Outline: as §1

[9] = test system: Saccharomyces cerevisiae BY4741 SeMeCo community; experiment: z-score of subpopulation abundance vs DMSO median, subpopulation auxotrophic for UM; higher = larger share of this subpopulation than in DMSO controls; details: 10 µM; 24 h; SM minimal medium; subpopulation (auxotrophy): UM
Outline: as §1

[10] = test system: Saccharomyces cerevisiae BY4741 SeMeCo community; experiment: z-score of subpopulation abundance vs DMSO median, subpopulation auxotrophic for HLU; higher = larger share of this subpopulation than in DMSO controls; details: 10 µM; 24 h; SM minimal medium; subpopulation (auxotrophy): HLU
Outline: as §1

[11] = test system: Saccharomyces cerevisiae BY4741 SeMeCo community; experiment: z-score of subpopulation abundance vs DMSO median, subpopulation auxotrophic for HLM; higher = larger share of this subpopulation than in DMSO controls; details: 10 µM; 24 h; SM minimal medium; subpopulation (auxotrophy): HLM
Outline: as §1

[12] = test system: Saccharomyces cerevisiae BY4741 SeMeCo community; experiment: z-score of subpopulation abundance vs DMSO median, subpopulation auxotrophic for HUM; higher = larger share of this subpopulation than in DMSO controls; details: 10 µM; 24 h; SM minimal medium; subpopulation (auxotrophy): HUM
Outline: as §1

[13] = test system: Saccharomyces cerevisiae BY4741 SeMeCo community; experiment: z-score of subpopulation abundance vs DMSO median, subpopulation auxotrophic for LUM; higher = larger share of this subpopulation than in DMSO controls; details: 10 µM; 24 h; SM minimal medium; subpopulation (auxotrophy): LUM
Outline: as §1

[14] = test system: Saccharomyces cerevisiae BY4741 SeMeCo community; experiment: z-score of subpopulation abundance vs DMSO median, subpopulation auxotrophic for HLUM; higher = larger share of this subpopulation than in DMSO controls; details: 10 µM; 24 h; SM minimal medium; subpopulation (auxotrophy): HLUM
Outline: as §1

[15] = test system: Saccharomyces cerevisiae BY4741 SeMeCo community; experiment: mean cell size (pixel area) (pixels); higher = larger cells; details: 10 µM; 24 h; SM minimal medium
Outline: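 For 24 h, 70 µl of yeast culture diluted to OD600 = 0.3 from an overnight preculture at OD600 = 1.0 was kept in SM medium in 384-well plates acoustically predosed with drug, final 10 µM. The strain was Saccharomyces cerevisiae BY4741 forming a fluorescent community of four plasmids, each complementing one auxotrophy and carrying a fluorescent marker. Automated confocal microscopy of paraformaldehyde-fixed cells, analysed in Harmony, provided mean cell pixel area per well, which was averaged over 3 replicates. Same SeMeCo high-content imaging drug screen: Selleck FDA-approved drugs at 10 µM, 24 h in SM medium, 384-well plates, 3 replicates.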

[16] = test system: Saccharomyces cerevisiae BY4741 SeMeCo community; experiment: z-score of subpopulation abundance vs DMSO median, subpopulation auxotrophic for HL; higher = larger share of this subpopulation than in DMSO controls; details: 10 µM; 24 h; SM minimal medium; subpopulation (auxotrophy): HL
Outline: as §1

[17] = test system: Saccharomyces cerevisiae BY4741 SeMeCo community; experiment: z-score of subpopulation abundance vs DMSO median, subpopulation auxotrophic for L; higher = larger share of this subpopulation than in DMSO controls; details: 10 µM; 24 h; SM minimal medium; subpopulation (auxotrophy): L
Outline: as §1

Structure (SMILES)	z-score of prototroph abundance [1]	z-score of subpopulation abundance [2]	z-score of subpopulation abundance [3]	z-score of subpopulation abundance [4]	z-score of subpopulation abundance [5]	z-score of subpopulation abundance [6]	z-score of subpopulation abundance [7]	z-score of subpopulation abundance [8]	z-score of subpopulation abundance [9]	z-score of subpopulation abundance [10]	z-score of subpopulation abundance [11]	z-score of subpopulation abundance [12]	z-score of subpopulation abundance [13]	z-score of subpopulation abundance [14]	mean cell size [15]	z-score of subpopulation abundance [16]	z-score of subpopulation abundance [17]
CCCCc1oc2ccc(NS(C)(=O)=O)cc2c1C(=O)c1ccc(OCCCN(CCCC)CCCC)cc1 [Dronedarone HCl]	-0.15	-0.05	-0.45	1.17	0.61	0.28	1.04	0.78	-0.63	2.17	1.9	-0.2	0.59	0			
CCCCN(CCCC)CC(O)c1cc(Cl)cc2c1-c1ccc(Cl)cc1/C2=C/c1ccc(Cl)cc1 (stereo not drawn) [Lumefantrine]	-1	-0.39	1.6	0.2	0.38	-0.24	0.53		2.56	-0.32		1.37	0.62	-0.39	12.4 ± 0.14	-0.58	
CC[C@@H](CO)NCCN[C@@H](CC)CO [Ethambutol 2HCl]	-0.36	-0.81	1.13	-1.02		0.23	-0.9	0.27	1.23	0.56	0.16	0.7	1.15	0.6	12.46 ± 0.11	0.36	0.27
Cc1nccn1CC1CCc2c(c3ccccc3n2C)C1=O (stereo not drawn) [Ondansetron HCl]		-1.05	0.47	-0.7		-0.49	-0.93	-0.51	0.08	-0.69	-0.71	-0.03	-0.9	-0.89	12.4 ± 0.2		-0.44
Cc1ncc([N+](=O)[O-])n1CC(O)CCl (stereo not drawn) [Ornidazole]	0.34	1.05	-0.47	-0.77		0.41	0.34	-0.37	-0.4	-0.38	-0.03	0.44	-0.87	0.77	12.5 ± 0.26	0.53	0
NCc1ccccc1CC(=O)N[C@@H]1C(=O)N2C(C(=O)O)=C(CSc3nnnn3CC(=O)O)CS[C@H]12 [Ceforanide]	-0.53	-0.21	-0.98	2.15		1.65	1.01	0.2		0.38	0.46	0.56	2.06	1.14	12.09 ± 0.042	2.92	2.29
Cn1c(=O)c2[nH]cnc2n(C)c1=O [Aminophylline]	-0.44	0.43	0.26	-0.41	1.06	0.92	0.42	-0.5	0.33	-0.5	-0.27	0.11	0.29	-0.29			

Reference: the supplement of paper PMC8975748
